CHOP inhibitor – inhibitors of CHOP induction in ER stress response; inhibition, % at 10 µM; AID 2732; CHO-K1 CHOP-promoter luciferase, tunicamycin-induced, 15-18 h; actives 3.8% (n = 220,000);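 active means compounds that reduced the stress-induced luciferase reporter signal by more than about 70% of percent inhibition, limit read from the data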;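 further: 0% = tunicamycin plus vehicle and 100% = wells without tunicamycin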
Lmaj promast – reduces viability of Leishmania major promastigotes; resazurin fluorescence viability; inhibition, % at 10 µM; actives 9% (n = 200,000); AID 1063; in the data active means inhibition above about 50%;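 further: promastigotes grown with compound for 44 hours at 28 °C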
WT yeast gro inh – growth inhibition of WT yeast, mitochondrial fusion screen; mitochondrial fusion phenotypic screen, WT strain; actives 2.1% (n = 190,000); AID 1362; inhibition, % at 10 µM; in the data active means inhibition above about 58%; tested in S. cerevisiae
RAM network inh – inhibitors of the yeast RAM network. actives 1.8% (n = 190,000). inhibition, % at 50 µM. S. cerevisiae dse1pr::URA3 reporter, 5-FOA growth OD615, 2 d; analog-sensitive cbk1-as2 kinase mutant strain. AID 868;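 active means inhibition above a set limit, 3 SD over mean compound inhibition, cut at about 8.4% in these data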;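 further: 0% = DMSO-only wells with no growth and 100% = 10 µM 1-NA-PP1 full growth; inhibition rescues growth on 5-FOA so higher OD means more RAM inhibition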
Numbers without * were called inactive; / = no result given. Most compounds without a hit are left out; they make up all but 13% or so of the library.

SMILES	CHOP inhibitor	Lmaj promast	WT yeast gro inh	RAM network inh
CC(C)C(NC(=O)C1CCCCC1)C(=O)NCCc1ccccc1 (centres undefined)	16	8	-3	7
O=C(Nc1nnc(-c2cccs2)o1)C1CC1	-4	-3	-6	1
O=C(C1CC1)N(Cc1nc2ccccc2c(=O)[nH]1)Cc1cccs1	-6	/	/	/
N#C/C(=C\c1ccc(Sc2ccc(Cl)cc2)o1)c1nc2ccccc2[nH]1	59	60*	52	5
COc1ccc(C2=Nn3c(nnc3-c3ccccn3)SC2)cc1	-4	-2	1	2
Cc1ccc(NC(=O)N(Cc2cccnc2)Cc2ccco2)cc1C	7	92*	23	0
COc1cc(/C=N/NC(=O)CN2CCCCC2)ccc1OCc1ccc(Br)cc1	17	94*	-3	1
Cc1ccc(C(c2nnnn2Cc2ccccc2)N2CCN(Cc3ccccc3)CC2)cc1 (centres undefined)	42	92*	13	0
C=C(C)COc1ccc(-c2[nH]ncc2Oc2ccccc2OC)c(O)c1	0	54*	46	5
CCOc1cc(/C=C(\C#N)c2[nH]nc(N)c2C#N)ccc1O	27	67*	-4	1
CC(C)c1cc(-c2cc(C(=O)NCc3ccccc3)on2)nc(NCC2CC2)n1	55	/	/	/
Cc1ccc(C(=O)CCNc2ccc(Cl)cc2)o1	5	11	-4	2
CC(C)(C)c1ccccc1NC(=O)Cn1c(=O)cnc2ccccc21	7	55*	9	-1
Cc1c(Cl)cccc1NC(=O)NC1CCCCC1	78*	-2	-3	1
C/C(=N\NC(=S)Nc1ccccc1C)c1ccc(O)cc1	16	0	2	0
COC(=O)c1c([N+](=O)[O-])c(OC)c(OC)c(OC)c1[N+](=O)[O-]	-21	-6	3	2
C=CCc1ccc(OCCCCNC(C)CC)c(OC)c1 (centres undefined)	42	90*	-16	-1
COc1ccc(CNC(=O)C2CC(=O)N(c3ccc(OCC(=O)N4CCCCC4)cc3)C2)cc1 (centres undefined)	-5	-5	-8	0
Cc1ccc(Nc2nc(CSc3nnc(-c4cccnc4)n3-c3ccccc3F)cs2)cc1	22	89*	21	2
CCCc1c(C)[nH]c2ccc(NC(C)=O)cc2c1=O	-21	-1	69*	1
Cc1nn(-c2ccccc2)c(Cl)c1/C=N/Nc1nncc(=O)[nH]1	-13	/	/	/
O=C(COC(=O)CCCOc1ccc(Cl)cc1Cl)Nc1cccc(Cl)c1	13	-2	70*	11*
CN(C(=O)COc1ccc(Br)cc1Cl)C1CCCCC1	35	14	22	0
O=C(Nc1nc(-c2cccs2)cs1)c1ccc(S(=O)(=O)N2CCCC2)cc1	44	77*	7	2
CC(=O)C1=C(C)NC(=O)NC1c1ccccc1OCC(=O)NCCc1ccccc1 (centres undefined)	16	-4	-6	2
SMILES	CHOP inhibitor	Lmaj promast	WT yeast gro inh	RAM network inh
O=S(=O)(c1ccc(Cl)c(NC(=S)Nc2cccc(O)c2)c1)N1CCOCC1	22	-6	-7	0
COc1ccc(C2/C=C\CN(C(=O)NC(C)C)CC(=O)N2Cc2ccc(F)cc2)cc1 (centres undefined)	10	/	/	/
Cc1ccc(NC(=O)Nc2ccc(F)cc2)cc1Cl	67	-6	28	3
COc1cc(C2NC(=O)C(C#N)=C(Nc3cccc(C)c3)S2)ccc1O (centres undefined)	9	/	/	/
O=C(CCNC(=O)c1ccccc1)Nc1cccnc1	3	-5	-4	1
O=C(CSc1ccccc1)NCCSCc1ccccc1	13	-4	-5	0
CCOC(=O)N1CCN(C(=S)NC(=O)c2ccc(F)c(F)c2)CC1	-27	-3	7	0
Cc1ccc(S(=O)(=O)N(CC(=O)Nc2cccc([N+](=O)[O-])c2)C2CCCCC2)cc1	23	18	38	4
Clc1ccccc1-c1nc2nc3ccccc3nc2n1-c1ccc2c(c1)OCO2	0	17	33	5
OC(COc1ccc2ccccc2c1Br)Cn1ccnc1 (centres undefined)	38	98*	71*	0
O=C(NC(=S)Nc1ccc(N2CCOCC2)c(Cl)c1)c1cncc(Br)c1	27	82*	42	1
COc1ccc(C(=O)CSC2=C(C#N)C3(CCCCC3)C(C#N)=C(N)N2)cc1	41	58*	11	3
CC(=O)Oc1ccccc1N(C(C)=O)S(=O)(=O)c1ccc(C)cc1	30	-4	49	2
CCOC(=O)C1=NN(c2cccc(C)c2)C2(S1)SC(C(C)=O)=C(C)N2c1ccccc1 (centres undefined)	50	13	77*	2
CCOC(=O)c1c(C)n(-c2ccc(C)cc2)c2c(C(C(C)=O)C(=O)O)c(Br)c(O)c(O)c12 (centres undefined)	-53	50*	43	5
CC1(C)CC2CC(C)(CN2S(=O)(=O)c2ccc(C(=O)Nc3cccc(S(=O)(=O)N4CCOCC4)c3)cc2)C1 (centres undefined)	44	99*	1	5
COc1cccc(OCCOCCN(C)CCO)c1	-10	-2	-13	1
Cc1nn(-c2ccccc2)c(C)c1/C=N/NC(=O)c1cc(-c2ccc(Cl)s2)[nH]n1	-30	45	-4	3
COC(=O)[C@H](CCSC)NC(=O)Nc1ccc(S(N)(=O)=O)cc1	4	/	/	/
COc1ccc(S(=O)(=O)N2CCN(Cc3cccc(Cl)c3)CC2)cc1	38	1	-1	0
C[n+]1ccc(/C=C/c2ccccc2O)c2ccccc21	-2	99*	65*	-1
O=C(Nc1cccc(O)c1)c1ccc(C(F)(F)F)cc1	-27	-3	18	2
CCCCCCCCCCn1c2c(c(=N)c3c1CCC3)CCC2	104*	100*	3	-2
CCC(Sc1nc2ccccc2o1)C(=O)Nc1nnc(C)s1 (centres undefined)	28	55*	-1	0
COc1ccc(N=C2SC(CC(=O)Nc3ccccc3OC)C(=O)N2Cc2ccco2)cc1 (centres undefined)	29	99*	12	3
SMILES	CHOP inhibitor	Lmaj promast	WT yeast gro inh	RAM network inh
NC(=O)C1CCCN(Cc2ccc(Cl)cc2)C1 (centres undefined)	8	79*	-8	1
CC(C)C(c1nnnn1Cc1ccccc1)N1CCN(Cc2ccc3c(c2)OCO3)CC1 (centres undefined)	37	89*	7	1
Cc1ccccc1NC(=S)N1CCN(Cc2ccc3c(c2)OCO3)CC1	-1	24	-3	2
CC(=C/c1ccco1)/C=N/NC(=O)c1ccncc1	3	/	/	/
Cc1cc(C)c(NC(=S)N2CCC(N(C)CC3CCCO3)CC2)c(C)c1 (centres undefined)	-2	27	4	1
Clc1cccc(NCc2nnc(SCc3ccc(Cl)cc3Cl)o2)c1	-6	-5	62*	8.4*

Bioassay records as filed in PubChem BioAssay.
